High-throughput results: PubChem BioAssay, National Center for Advancing Translational Sciences (NCATS)
Peg3 imprint: genomic imprint erasure induction | 110,000 tested, 0.02% active | AID 1948 | Potency, µM (series often up to 60.7 µM), inactives show at the top dose activity change, positive = activation, usual class: activators | mouse ES Peg3-LacZ reporter, beta-gal luminescence, 40 h
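Each well holds 300 Peg3LacZ-Neo (maternal) female ES cells incubated 40 h at 37C, 5% CO2. LacZ is measured by BetaGlo luminescence, with AC50 and maximum efficacy derived from dose-response curves.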
ERK AVP block: inhibitors of vasopressin-stimulated ERK signaling pathway; Potency, µM (doses to about 57.5 µM), without a hit: at the top dose activity, negative = inhibition, most hits filed as inhibitors; 72,000 tested, 0.99% active; AID 995; HEK293-V1b, vasopressin-stimulated pERK AlphaScreen; also: % is scaled to controls: 0 for no effect and ±100 for the full control effect; nearly all actives have a fitted effect of over 55% in size
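HEK293 cells stably expressing V1b receptor, preincubated 30 min at 37 °C with compound, then stimulated 5 min with 25 nM vasopressin. Phospho-ERK by AlphaScreen SureFire after 5 h RT; normalized to DMSO and vasopressin; AC50 by Hill fit.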
IkB sig inh: suppresses IkB signaling in ABC-DLBCL reporter cells. Potency, µM (highest dose often 57.1 µM), for the others: at the highest dose IkBa stabilization activation. ABC-DLBCL IkBa-CBG/CBR dual luciferase ratio, 4 h; response scale: scaled: untreated 0%, proteasome inhibitor 100%. 110,000 tested, 0.04% active. AID 445; active = well fitted curve in the direction sought with a large enough effect in the signal ratio, not every such curve was filed as active; inconclusive = small, poorly fitted or top-dose-only effect, or a change in a side signal; the % refers to the signal ratio;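 also: the direction sought is a rising ratio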
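In this assay, an IκBα–CBG68 fusion accumulates when IKK-driven degradation is blocked; native CBR normalizes for cell number. OCI-Ly3 cells were treated 4 h with compound and doxycycline, then green and red light read after Chroma-Glo addition.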
CRE Fsk mod: modulators of forskolin-stimulated CRE signaling in CHO cells; CHO CRE-bla reporter (cAMP response element driving beta-lactamase), forskolin EC10, beta-lactamase ratio; Potency, µM (titrated, usually from 38.2 µM), for the others: top-dose activity change, negative = inhibition, hits mostly activators; 71,000 tested, 2.5% active; AID 662; active = well fitted activation curve with a large enough effect in the signal ratio, with a control signal flat, not every such curve was filed as active; inconclusive = small, poorly fitted or top-dose-only effect, or effect the other way, or a change in a side signal; the % refers to the signal ratio; also: % of control where 0% means no effect
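CRE-bla CHO reporter cells treated with compound titration plus EC10 NKH 477 (water-soluble forskolin), incubated 3 h at 37 °C; CCF4 loading 2 h at room temperature, 460/530 nm emission ratio read, AC50 values derived for positive or negative modulators.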
The depositor's hits bear a star; ? = inconclusive; · = no result shown; [ ] = dose if it differs, or a comment. This excerpt belongs to a sample that is enriched for hits. Unless noted, calls follow the shape of the dose curve; as a rule, active = well fitted curve in the direction sought with a large enough effect; inconclusive = small, poorly fitted or top-dose-only effect, or another doubt; inactive = no such curve, though single readings can be large; an effect the other way counts as inactive or inconclusive. Potency is read from the fitted curve at half-maximal effect.

SMILES	Peg3 imprint	ERK AVP block	IkB sig inh	CRE Fsk mod
COC(=O)CCC(=O)Oc1ccc(OC(=O)CCC(=O)OC)cc1	5µM*	-4%	0%	?
COC(=O)C1C(O)CC[C@H]2CN3CCc4c([nH]c5ccccc45)C3C[C@H]12 (stereo partly drawn)	-18%	7%	·	·
Cc1c(NC(=O)c2cc(-n3cnnc3)ccc2Cl)cccc1-c1nc2ccccc2o1	-16%	-20%	?	?
Cc1nc2ncnn2c(N2CCN(C(c3ccccc3)c3ccccc3)CC2)c1C	-41%	25µM*	?	?
CCCNC(=O)c1c(N)n(-c2ccc3c(c2)OCO3)c2nc3ccccc3nc12	-5%	4%	0%	0.32µM*
Cc1cc(C)n2nc(SCn3nnc4ccccc4c3=O)nc2n1	-12%	6%	0%	13µM*
Cc1cc(C)c2nc3c(c([C@H](O)C4CCCCN4)c2c1)CC/C3=C/c1ccc(Cl)cc1 (stereo partly drawn)	-15%[10.9 µM]	·	·	·
Cc1c2ccccc2c(C)c2c1ccc1ccccc12	-6%	58%	-3%	25µM*
CC(=O)[C@@]1(O)CC[C@@H]2[C@@H]3CCC4=CC(=O)CC[C@@]4(C)[C@H]3CC[C@]21C	·	1%	?	3%
CCCC1C(C#N)=C(N)Oc2cc(C)n(C)c(=O)c21 (stereo not drawn)	13%	9%	2%	13µM*
Cc1cccc(-c2c3c(=O)n(C)c(=O)n(C)c3cn2C(C)C)c1	-9%	?	-3%	4µM*
Nc1nc(Sc2ccc([N+](=O)[O-])c3nonc23)c2[nH]cnc2n1	-41%[10.9 µM]	21%[11.5 µM]	4µM*	-8%[7.6 µM]
Cc1nc2cnc(N(C)C)nc2n(Cc2cccs2)c1=O	·	-12%	-2%[11.4 µM]	7.9µM*
CN(C)S(=O)(=O)c1ccc2c(c1)c(=O)c(C(=O)NCCCN1CCCCCC1)cn2C	-6%	16µM*	-2%	-8%
CCC(=O)c1cc2c(C)cc(=O)oc2c(C)c1O	?	1%	-2%	2µM*
CCc1c(C)c2ccc(OCC(=O)N(C)C)c(C)c2oc1=O	-21%	-25%	-8%	6.3µM*
CC(C)(C[C@@]1(C)NC(=O)NC1=O)OCc1ccccc1	11%[10.9 µM]	11%[11.5 µM]	0%[11.4 µM]	7%[7.6 µM]
COc1cc2c(cc1OC)C1=C(C#N)CC/C(=N\S(=O)(=O)c3ccccc3)N1CC2	-12%	·	-2%	0.4µM*
CCOC(=O)c1c(Nc2nc(C)c(C(=O)NC)s2)sc(C)c1C	-11%	-20%	0%	2.5µM*
CC1=C(/C=C/C(C)=C/C=C/C(C)=C/C=O)C(C)(C)CCC1	-25%	7%	?	?
CCOC(=O)c1sc2nc(N3CCOCC3)c3c(c2c1N)CC(C)(C)N(C)C3	5%	0%	-4%	11%
CCOC(=O)c1c(N)n(-c2ccc(C)c(Cl)c2)c2nc3ccccc3nc12	-12%[10.9 µM]	·	-3%	·
Cc1cc2c(c(=O)o1)[C@H](O)[C@H]1O[C@@H]1C2=O	·	0%[11.5 µM]	·	·
CCCCS(=O)(=O)c1nc(-c2ccc(Br)cc2)cc(-c2ccccc2)c1C#N	-37%[10.9 µM]	·	3.2µM*	·
O=C=Nc1ccc(Cc2ccc(N=C=O)cc2)cc1	2%	5%	0%	-4%
SMILES	Peg3 imprint	ERK AVP block	IkB sig inh	CRE Fsk mod
Cc1ccc2cc3c(NC(=O)c4cccnc4)nn(C)c3nc2c1	-13%	-4%	-4%	-2%
COc1cc2c(cc1OC)-c1cc(Nc3ccc4c(c3)OCCO4)nc(=O)n1CC2	-5%	10µM*	?	2.5µM*
OC[C@@H]1O[C@@H](n2cnc3c(NC4CCCC4)ncnc32)[C@@H](O)[C@H]1O	·	-30%	?	-4%
C/C(Cl)=C\Cn1c(N2CCCC2)nc2c1c(=O)[nH]c(=O)n2C	-7%	25µM*	-3%	13µM*
COc1cc2c(C#N)c(N3CCCCC3)nc(N)c2c(N)n1	-16%	?	-2%	?
COc1cc(-c2nnc3sc(Cc4ccccc4)nn23)cc(OC)c1OC	-13%	-7%	6%	10µM*
CNc1nc(-c2cccc(C#N)c2)nc2ccccc12	1.3µM*	?	-3%[11.4 µM]	?
O=C(O)/C=C(/C(=O)O)[C@]12CCN3CC4=CCO[C@@H]5CC(=O)N[C@@H]1C5[C@H]4C[C@H]32 (stereo partly drawn)	4%[10.9 µM]	·	·	·
COc1ccc(C2SCCN2S(=O)(=O)c2ccc(F)cc2)cc1OC (stereo not drawn)	-3%	13µM*	?	0%
CCOC(=O)C(C(=O)OCC)c1cc(Br)c2noc3c2c1C(=O)c1ccccc1-3	-32%	25µM*	?	?
COc1cccc(-c2cc(NCc3ccc(OC)cc3OC)ncn2)c1	-29%	-15%	7%[11.4 µM]	?
COCCNc1oc(-c2ccc(OC)cc2)nc1C#N	-9%[10.9 µM]	·	-3%	·
Cc1c2ccccc2c(CSC(=N)N)c2ccccc12	-36%[10.9 µM]	-15%[11.5 µM]	?	?
c1ccc2nc3c(nc2c1)[nH]c1ccccc13	-68%	40%	-4%	10µM*
O=C(Nc1cnn(Cc2ccc(F)cc2)c1)c1cc(-c2ccc(Br)cc2)on1	7%	·	-3%	-11%
CCSC1=NC(=O)/C(=C2/C=Cc3ccccc3N2CC)S1	-15%	25µM*	-1%	8%
O=C(c1cccs1)c1no[n+]([O-])c1C(=O)c1cccs1	-45%	5µM*	?	?
CCOC(=O)c1c(-c2cccs2)csc1NC(=O)CN1CCOCC1	-12%	8%	0%	13µM*
CC1(C)Cc2c(C#N)c(NCCCO)nc(-c3ccccc3)c2CO1	-6%	-17%	-4%	10µM*
N#Cc1ccccc1-c1ccc2ncnc(NCc3ccccc3)c2c1	-14%	?	5%[11.4 µM]	2µM*
COc1cc2nc(Nc3cccc(C)c3)nc(N)c2cc1OC	-15%[10.9 µM]	·	?	·
CCCCOc1ccccc1NC(=O)Cn1c(-c2nonc2N)nc2ccccc21	-26%	15%	0%	2µM*
O=C(Nc1ccc(N2CCN(C(=O)c3ccccc3)CC2)c(Cl)c1)c1ccco1	-21%	?	?	?
COC(=O)CCC(=O)Nc1ccc(NC(C)=O)cc1	4%	-6%	1%	4%
CN1C2CC(OC(=O)C(CO)c3ccccc3)C[C@@H]1[C@H]1OC21 (stereo partly drawn)	-11%	5%	·	·
CCOc1cccc(C(=O)Nc2cccc(-c3nc4ncccc4o3)c2C)c1	-15%	13µM*	2%	?
Cc1ccc(-c2nnc3c4ccccc4c(C)nn23)cc1S(=O)(=O)N1CCN(C)CC1	-10%	-24%	3%	?
CSCCC=O	-4%	12%	1%	-9%
CCNC(=O)c1ccc2c(c1)S(=O)(=O)c1ccccc1C2=O	-10%	-12%	-2%	7.9µM*
O=C(c1cc(Br)ccc1O)c1cc(Br)ccc1O	-15%[10.9 µM]	-17%[11.5 µM]	0%[11.4 µM]	4%[7.6 µM]
